# According to the antibiotic and cytotoxicity screens of Wong et al. (2023):
# Among all 39,000 compounds or so, about 3,300 (8.5%) were called active. The list comes from a sample in which actives are over-represented; it also holds similar structures and randomly drawn compounds.
# Test system: HepG2
# Assay: cytotoxicity call (relative viability < 0.9)
# Conditions: 10 µM
row,Compound,cytotoxicity call
1,COc1ccc(S(=O)(=O)N(C)C[C@@H]2Oc3ccc(NS(=O)(=O)c4ccc(F)cc4)cc3C(=O)N([C@H](C)CO)C[C@@H]2C)cc1,inactive
2,O=C(CN1CCOCC1)N[C@H]1CC[C@@H](CCNC(=O)C2CCCCC2)O[C@@H]1CO,inactive
3,CN1CC(=O)NC1=O,inactive
4,Cc1ccc(S(=O)(=O)N(C)C[C@@H]2Oc3ccc(NC(=O)Nc4cccc5ccccc45)cc3CC(=O)N([C@@H](C)CO)C[C@H]2C)cc1,inactive
5,CS(=O)(=O)N1CCCn2c(nc(CNC(=O)CC3CC3)cc2=O)C1,inactive
6,Cn1c(=O)c2c(nc(NCCN)n2C)n(C)c1=O,inactive
7,C[C@@H]1[C@@H]([Si](C)(C)F)[C@H](CCO)O[C@@]12C(=O)N(Cc1ccccc1)c1ccc(N(C=O)c3ccccc3)cc12,inactive
8,O=c1c(O)cc([C@H]2Oc3cc(O)cc(O)c3C[C@H]2O)c2cc([C@H]3Oc4cc(O)cc(O)c4C[C@H]3O)cc(O)c(O)c1-2,inactive
9,Cc1ccc(S(=O)(=O)Nc2ccc3c(c2)C(=O)N([C@H](C)CO)C[C@H](C)[C@H](CN(C)Cc2ccc(-c4ccccc4)cc2)O3)cc1,active
10,O=C(Nc1ccccc1)c1ccccc1,inactive
11,C[C@@H]1CN([C@@H](C)CO)C(=O)c2cc(NC(=O)Cc3ccccc3)ccc2O[C@@H](C)CCCCO[C@H]1CN(C)S(=O)(=O)c1ccc(Cl)cc1,inactive
12,COc1ccc(NC(=O)Nc2ccc3c(c2)C(=O)N([C@H](C)CO)C[C@H](C)[C@H](CN(C)Cc2ccc(C(F)(F)F)cc2)O3)cc1,inactive
13,Oc1ccc(Cl)c2cccnc12 [listing 1 of 2 here],active
14,Cc1cc(C(=O)Nc2cccc3c2O[C@H](CN(C)Cc2ccc(Oc4ccccc4)cc2)[C@@H](C)CN([C@H](C)CO)C3=O)n(C)n1,active
15,COc1cccc(S(=O)(=O)Nc2ccc3c(c2)[C@@H]2C[C@@H](CC(=O)NCc4cccc(F)c4)O[C@@H](CO)[C@@H]2O3)c1,inactive
16,CCOc1ccccc1OCCNC(C)Cc1ccc(OC)c(S(N)(=O)=O)c1.Cl (centres undefined),inactive
17,C[C@H]1[C@H](NC(=O)/C(=N\OC(C)(C)C(=O)O)c2csc(N)n2)C(=O)N1S(=O)(=O)O,inactive
18,Cc1cn(CCN2CCN(c3ccccc3-c3cc(C#N)cc(C(=O)NCCCN4CCCC4)c3)CC2)c2ccccc12,active
19,C[C@@H]1CN([C@H](C)CO)C(=O)c2cc(NC(=O)Nc3ccc(C(F)(F)F)cc3)ccc2O[C@@H](C)CCCCO[C@@H]1CN(C)S(=O)(=O)c1cn(C)cn1,inactive
20,O=C(C[C@H]1CC[C@H]2[C@@H](COC[C@@H](O)CN2S(=O)(=O)c2cccc(F)c2)O1)NCc1ccncn1,inactive
21,C[C@@H]1CN([C@H](C)CO)C(=O)Cc2cc(NC(=O)Cc3ccccc3)ccc2O[C@@H]1CN(C)Cc1ccc(Oc2ccccc2)cc1,active
22,Cc1ccc[nH]c1=O,inactive
23,Oc1ccc(Cl)c2cccnc12 [listing 2 of 2 here],active
24,Cc1ccccc1S(=O)(=O)N1C[C@H](O)COC[C@@H]2O[C@@H](CC(=O)N3CCC(Cc4ccccc4)CC3)CC[C@H]21,inactive
25,CCC(NC(C)C)C(O)c1ccc(O)c(O)c1.CS(=O)(=O)O (centres undefined),inactive

row,Compound,cytotoxicity call
1,O=C(O)[C@H]1Cc2ccccc2CN1,inactive
2,C[C@@H]1CN([C@@H](C)CO)C(=O)c2cc(NC(=O)CCN3CCOCC3)ccc2O[C@H]1CN(C)Cc1ccc2c(c1)OCO2,inactive
3,C[C@H](CO)N1C[C@H](C)[C@@H](CN(C)C(=O)Nc2cccc3ccccc23)OCCCC[C@H](C)Oc2ccc(NS(=O)(=O)c3cccs3)cc2C1=O,active
4,CNC(=O)C[C@H]1Nc2ccccc2NC1=O,inactive
5,O=C(/C=N/O)NCc1ccccn1,active
6,C[C@H](CO)N1C[C@H](C)[C@H](CN(C)C(=O)CN(C)C)Oc2cc(C#CCN(C)C)ccc2S1(=O)=O,inactive
7,C=C1C[C@@]23CC[C@@H]4[C@@](C)(CCC[C@@]4(C)C(=O)OC)[C@H]2CC[C@@H]1C3,inactive
8,C[C@H](CO)N1C[C@H](C)[C@@H](CN(C)C(=O)NC2CCCCC2)Oc2c(NS(=O)(=O)c3cn(C)cn3)cccc2C1=O,inactive
9,C[C@@H]1CCCCO[C@H](CN(C)CC2CCCCC2)[C@H](C)CN([C@@H](C)CO)C(=O)c2cc(NC(=O)c3ccncc3)ccc2O1,inactive
10,COc1ccc(S(=O)(=O)N(C)C[C@H]2OCCCC[C@@H](C)Oc3ccc(NS(=O)(=O)c4ccc(Cl)cc4)cc3C(=O)N([C@@H](C)CO)C[C@H]2C)cc1,active
11,O=C(C[C@@H]1CC[C@H]2[C@@H](COC[C@@H](O)CN2C(=O)Nc2ccc3c(c2)OCO3)O1)N1CCN(c2ccccc2)CC1,inactive
12,CC(C)C#Cc1cnc2c(c1)C(=O)N([C@@H](C)CO)C[C@H](C)[C@H](CN(C)S(=O)(=O)c1cn(C)cn1)O2,inactive
13,C[C@H]1CCCCO[C@H](CN(C)C(=O)NC2CCCCC2)[C@@H](C)CN([C@@H](C)CO)C(=O)c2cc(NC(=O)Nc3ccc(F)cc3)ccc2O1,inactive
14,CC(C)C[C@@H]1NC(=O)[C@@H]2C[C@H](C(=O)NCCCCCNC(=O)CS)[C@H](c3cccc(OCCO)c3)N2C1=O,inactive
15,COc1ccc(S(=O)(=O)Nc2ccc3c(c2)C(=O)N([C@H](C)CO)C[C@H](C)[C@H](CN(C)C(=O)Nc2cccc4ccccc24)OCCCC[C@@H](C)O3)cc1,inactive
16,COCCNC(=O)C[C@H]1C[C@@H]2c3cc(NC(=O)Nc4ccc(C(F)(F)F)cc4)ccc3O[C@@H]2[C@H](CO)O1,inactive
17,C[C@@H]1CN([C@H](C)CO)C(=O)Cc2cc(NC(=O)Nc3ccc(C(F)(F)F)cc3)ccc2O[C@H]1CN(C)Cc1ccc(C(=O)Nc2ccccc2N)cc1,inactive
18,C[C@H]1CN([C@@H](C)CO)C(=O)c2cccc(NC(=O)C3CC3)c2O[C@@H]1CN(C)S(=O)(=O)c1ccccc1,inactive
19,C[C@H]1CCCCO[C@H](CN(C)Cc2ccc3c(c2)OCO3)[C@@H](C)CN([C@@H](C)CO)C(=O)c2cc(NS(=O)(=O)c3ccc(Cl)cc3)ccc2O1,inactive
20,CC(C)c1cc(C(C)C)c(CC(=O)NS(=O)(=O)Oc2c(C(C)C)cccc2C(C)C)c(C(C)C)c1,active
21,C[C@@H]1CCCCO[C@H](CN(C)Cc2ccc(C(F)(F)F)cc2)[C@H](C)CN([C@H](C)CO)C(=O)c2cc(NC(=O)NC3CCCCC3)ccc2O1,active
22,C[C@H](CO)N1C[C@H](C)[C@H](CN(C)S(C)(=O)=O)Oc2ncc(C#Cc3ccc(C(F)(F)F)cc3)cc2C1=O,inactive
23,O=C(C[C@@H]1CC=CC[C@H](NC(=O)OCC2c3ccccc3-c3ccccc32)C(=O)O[C@H](c2ccccc2)CNC1=O)N[C@@H](CO)Cc1ccccc1,inactive
24,COC(=O)C(CCCN1C(=O)c2ccccc2C1=O)(NC(C)=O)c1nn[nH]n1 (centres undefined),active
25,C[C@@H]1CN([C@H](C)CO)C(=O)c2cc(C#CCN(C)C)cnc2O[C@H]1CN(C)Cc1ccc2c(c1)OCO2,inactive

row,Compound,cytotoxicity call
1,C[N+](C)(C)CCCCNC(=O)[C@@H]1C[C@@H]2C(=O)N[C@@H](CCCC[N+](C)(C)C)C(=O)N2[C@@H]1c1ccc(O)cc1,inactive
2,Cc1ccc(S(=O)(=O)N(C)C[C@@H]2Oc3ncc(C#Cc4ccccc4)cc3C(=O)N([C@H](C)CO)C[C@@H]2C)cc1,inactive
3,C[C@@H]1CN([C@@H](C)CO)C(=O)c2cc(NS(C)(=O)=O)ccc2O[C@@H](C)CCCCO[C@@H]1CN(C)C(=O)CCCN(C)C,inactive
4,COc1ccc(NC(=O)Nc2ccc3c(c2)C(=O)N([C@H](C)CO)C[C@@H](C)[C@H](CN(C)Cc2ccc(C(F)(F)F)cc2)OCCCC[C@@H](C)O3)cc1,active
5,COc1ccccc1-c1cccc(-c2nc(C(=O)N3CCCCC3)cc3c2[C@@H](CCO)N([S@](=O)C(C)(C)C)C3)c1,inactive
6,CCN1CCCC1CNC(=O)c1cc(S(N)(=O)=O)ccc1OC (centres undefined),inactive
7,Cc1ccc(S(=O)(=O)Nc2ccc3c(c2)CC(=O)N([C@H](C)CO)C[C@@H](C)[C@@H](CN(C)Cc2ccncc2)O3)cc1,active
8,CCC(=O)N(C)C[C@H]1Oc2ncc(C#C[C@@H](C)O)cc2C(=O)N([C@@H](C)CO)C[C@H]1C,inactive
9,C[C@@H]1CCCCO[C@H](CN(C)C(=O)CCC(F)(F)F)[C@@H](C)CN([C@H](C)CO)C(=O)c2cc(NC(=O)Nc3ccccc3)ccc2O1,inactive
10,C[C@@H]1CN([C@H](C)CO)C(=O)c2cc(NC(=O)CCCN(C)C)ccc2O[C@@H](C)CCCCO[C@@H]1CN(C)S(C)(=O)=O,inactive
11,COc1ccc2c3c([nH]c2c1)[C@@H](CO)N(CC1CCCC1)C[C@]13CCN(CC1)C(=O)Nc1cccc(c1)F,inactive
12,COCC#Cc1ccc2c(c1)O[C@H](CN(C)S(=O)(=O)c1ccc(C)cc1)[C@@H](C)CN([C@@H](C)CO)S2(=O)=O,inactive
13,O=C(N[C@@H](c1ccc2c(c1)OCO2)c1ccccn1)C1CCN(CCOc2ccc(Cl)cc2Cl)CC1,inactive
14,C/N=C1/S[C@@H]2CS(=O)(=O)C[C@@H]2N1C,inactive
15,CC(=O)N(C)C[C@H]1Oc2ncc(C#C[C@@H](C)O)cc2C(=O)N([C@H](C)CO)C[C@@H]1C,inactive
16,O=C(Nc1cc(Cl)ccc1Cl)c1cc(Cl)ccc1NS(=O)(=O)c1ccc(Cl)c([N+](=O)[O-])c1,active
17,C[C@H]1CN([C@@H](C)CO)S(=O)(=O)c2ccc(C#Cc3ccccc3)cc2O[C@H]1CN(C)S(=O)(=O)c1cn(C)cn1,inactive
18,COc1ccc2c3c(n(c2c1)C)[C@@H](CO)N(CC1CCOCC1)C[C@]13CN(C1)C(=O)Cc1cccnc1,inactive
19,C[C@H](CO)N1C[C@H](C)[C@H](CN(C)Cc2ccc(-c3ccccc3)cc2)Oc2c(NC(=O)Nc3ccc(F)cc3)cccc2C1=O,inactive
20,C[C@H](O)C#Cc1ccc2c(c1)O[C@@H](CN(C)C(=O)c1ccncc1)[C@H](C)CN([C@@H](C)CO)S2(=O)=O,inactive
21,CCS(=O)(=O)N1C[C@]2(CCN(CC2)C(=O)Cc2ccccc2)c2c(n(c3cc(ccc23)OC)C)[C@@H]1CO,inactive
22,Cc1cc([N+](=O)[O-])nn1CC(=O)NC(C)C,inactive
23,COc1cc2c3cc1Oc1cc(ccc1O)CC1c4c(cc(OC)c(O)c4Oc4ccc(cc4)CC3N(C)CC2)CC[N+]1(C)C.Cl.O.O.O.O.O.[Cl-] (centres undefined),inactive
24,COc1ccc(NC(=O)N(C)C[C@@H]2Oc3c(NC(=O)c4cc(C)nn4C)cccc3C(=O)N([C@@H](C)CO)C[C@H]2C)cc1,inactive
